Laboratory results as given in PubChem BioAssay AID2187 (The Scripps Research Institute Molecular Screening Center, 2009).
In all, about 1,300 compounds went through this assay and about 1,200 (92%) were called active.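 How the source made its calls: active means inhibition of the VIM-2 beta-lactamase enzyme above about 11% from the earlier first-round screen (limit read from the data); inactive means the rest.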 So high a share suggests a set chosen from earlier hits. These entries were drawn from the full list.

Tested on: VIM-2 metallo-beta-lactamase (Pseudomonas aeruginosa)
Test: VIM-2 metallo-beta-lactamase inhibitors, confirmation, biochemical, epi-absorbance, hits shared with IMP-1 screen (AID 2187);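 further: 0% = VIM-2 with DMSO and 100% = buffer wells without enzyme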
Conditions: purified VIM-2, nitrocefin hydrolysis, at 5.6 µM, hits give high values

SMILES | inhibition
Cc1cc(=O)oc2c(C)c(OCC(=O)N3CCN(Cc4ccc5c(c4)OCO5)CC3)ccc12 | 58.3% (active)
Cc1cc(OCc2cc(C(=O)O)oc2C)c2c3c(c(=O)oc2c1)CCCC3 | 73.5% (active)
